PubChem BioAssay (NCATS)
Where “and” joins values, the source holds several entries; their conditions need not be identical. Equal values may be shown once. Inconclusive results are not listed. Entries that show only a call come without a potency. Calls of active or inactive are those of the source. Unless noted, calls follow the shape of the dose curve; as a rule, active = well fitted curve in the direction sought with a large enough effect; inconclusive = small, poorly fitted or top-dose-only effect, or another doubt; inactive = no such curve, though single readings can be large; an effect the other way counts as inactive or inconclusive.

What was measured:
[1] = Cell Viability - Hek293 (AID 427;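 active = compounds whose dose-response curve shows a full or clear partial loss of cell viability, called from curve shape rather than a numeric limit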;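 also: potency is read from the fitted curve at half-maximal effect; cells exposed to compound for 40 hours at 37 °C before reading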); conditions: qHTS
In short: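 Luminescent ATP read-out (CellTiter-Glo, 20 min RT) after 40 hr compound exposure at 37 °C in complete medium. Signal normalized to DMSO (basal) and 100 uM tamoxifen (100% inhibition); concentration-response fitted with the standard Hill equation to give AC50.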

[2] = Cell Viability - MRC5 (AID 434; calls by dose curve;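 also: potency is read from the fitted curve at half-maximal effect; cells exposed to compound for 40 hours at 37 °C; potency reflects cytotoxicity seen as loss of intracellular ATP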); conditions: MRC5 lung fibroblast viability, qHTS
In short: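 AC50 values come from Hill-equation fits of intracellular ATP loss, measured by CellTiter-Glo luminescence. Normal lung fibroblasts (MRC5) had 40 hr compound treatment at 37 C, normalized between DMSO and 100 uM tamoxifen.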

[3] = Cellular Toxicity (caspase-3) HepG2 (AID 654); conditions: HepG2 caspase-3 activation, luminescence, 0% = DMSO only, 100% = tamoxifen; series mostly up to 92.2 µM;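 also: cells exposed to compound for 16 hours before reading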
In short: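 Caspase 3/7 activation in HepG2 is measured as rising luminescence after a 16 hr treatment at 37 °C. Values are scaled between DMSO basal and 100 uM tamoxifen, and AC50 is fitted with the Hill equation.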

[4] = MultiTox-Fluor Cytotoxicity Assay - LYMP1-001 - Live Cells (AID 947); conditions: LYMP1-001 lymphoblastoid cells, live-cell protease fluorescence viability; series mostly up to 92.2 µM
[5] = Cell Viability - LYMP2-004 (AID 966); conditions: LYMP2-004 lymphoblastoid cell viability, qHTS; series mostly up to 92.2 µM; also: nearly all actives have a fitted effect of over 65% in size
In short: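 qHTS cytotoxicity: human lymphoblastoid line, 24 hr compound treatment, 37 C, complete medium. Viability read as cellular ATP via luciferase luminescence; tetraoctylammonium bromide served as positive control.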

[6] = Cell Viability - LYMP2-005 (AID 967); conditions: LYMP2-005 lymphoblastoid cell viability; series mostly up to 92.2 µM
In short: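 Steps: seed 2500 LYMP2-005 cells/well, incubate 5 h at 37 C, add compound, incubate 24 h at 37 C, add CellTiter-Glo, wait 30 min at RT, read luminescence. Concentration-response data fitted to Hill equation for AC50.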

[7] = Cell Viability - LYMP2-025 (AID 976); conditions: LYMP2-025 lymphoblastoid cell viability; series mostly up to 92.2 µM
In short: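 Acute cytotoxicity is scored as a concentration-dependent fall in intracellular ATP, measured by luciferase luminescence, in human lymphoblastoid LYMP2-025 cells exposed to compound for 24 hours at 37 C. AC50 values come from standard Hill fits.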

[8] = Cell Viability - LYMP2-016 (AID 984); conditions: LYMP2-016 lymphoblastoid cell viability, qHTS; series mostly up to 92.2 µM; also: nearly all actives have a fitted effect of over 55% in size
In short: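 qHTS, 1536-well: 2500 LYMP2-016 cells/well, 5 hr 37 C, compound added, 24 hr 37 C, CellTiter-Glo 30 min RT, luminescence. Tetraoctylammonium bromide positive control. AC50 via Hill fit.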

[9] = Cell Viability - LYMP2-018 (AID 985); conditions: LYMP2-018 lymphoblastoid cells, viability (qHTS); series mostly up to 92.2 µM;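 also: compound exposure lasted 24 hr at 37 °C; nearly all actives have a fitted effect of over 50% in size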
In short: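 Seed 2500 lymphoblastoid cells per well, incubate 5 hr at 37 C, add compound and incubate 24 hr at 37 C, add CellTiter-Glo, wait 30 min at room temperature, then read luminescence.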

[10] = Cell Viability - LYMP2-022 (AID 987); conditions: LYMP2-022 lymphoblastoid cell viability; series mostly up to 92.2 µM; also: nearly all actives have a fitted effect of over 55% in size; also: potency is read from the fitted curve at half-maximal effect
In short: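 Cells were seeded at 2500 per well, rested 5 hr at 37 C, and treated with titrated compounds for 24 hr at 37 C. Cellular ATP was then quantified by luciferase luminescence, and AC50 values were derived from Hill-modelled concentration-response curves.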

[11] = Cell Viability - LYMP2-024 (AID 988); conditions: LYMP2-024 lymphoblastoid cell viability; series mostly up to 92.2 µM; also: nearly all actives have a fitted effect of over 60% in size; also: potency is read from the fitted curve at half-maximal effect
In short: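 qHTS cytotoxicity, human lymphoblastoid line, complete medium; 24 h cpd treatment, 37 C; CellTiter-Glo ATP luminescence readout; tetraoctylammonium bromide positive control; AC50 via Hill fit.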

[12] = Cell Viability - LYMP1-002 - Assay at 24 hr (AID 993); conditions: LYMP1-002 lymphoblastoid cells viability; series mostly up to 92.2 µM
In short: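 Acute toxicity is measured as concentration-dependent loss of cellular ATP in a human lymphoblastoid line (Coriell LYMP1-002) after 24 h treatment in complete medium. ATP is quantified by luciferase luminescence and AC50 derived by Hill modelling.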

[13] = biological target: Peroxisome proliferator-activated receptor gamma (Homo sapiens) (UniProt P37231); assay: qHTS assay for small molecule agonists of peroxisome proliferator-activated receptor gamma signaling (AID 588536; active = well fitted curve in the direction sought with a large enough effect in the signal ratio, with a control signal flat, not every such curve was filed as active; the % refers to the signal ratio); conditions: HEK293 PPARg-UAS-bla, beta-lactamase ratio, 16 h, percent of rosiglitazone response, DMSO as zero; series mostly up to 76.7 µM
Peroxisome proliferator-activated receptor gamma (Homo sapiens), sequence (P37231 whole entry, looked up): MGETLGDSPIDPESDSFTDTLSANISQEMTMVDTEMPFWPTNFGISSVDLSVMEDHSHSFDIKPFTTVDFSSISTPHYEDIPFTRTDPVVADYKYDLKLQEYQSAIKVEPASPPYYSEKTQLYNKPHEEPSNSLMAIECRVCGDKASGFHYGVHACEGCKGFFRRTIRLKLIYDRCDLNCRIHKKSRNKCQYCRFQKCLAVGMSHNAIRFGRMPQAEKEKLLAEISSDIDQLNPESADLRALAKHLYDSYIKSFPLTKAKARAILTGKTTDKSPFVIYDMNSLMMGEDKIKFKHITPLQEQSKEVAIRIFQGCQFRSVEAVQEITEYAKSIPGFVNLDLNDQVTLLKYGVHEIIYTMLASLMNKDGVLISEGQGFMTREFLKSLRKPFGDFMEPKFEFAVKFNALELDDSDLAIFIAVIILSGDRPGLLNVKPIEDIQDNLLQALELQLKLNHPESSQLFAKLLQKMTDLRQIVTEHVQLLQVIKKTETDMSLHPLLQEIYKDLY
In short: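 Compound treatment: 16 h, 37 C, HEK293 GeneBLAzer cells. Detection: CCF4, 2 h RT. Values: Hill-fit EC50, efficacy as % of 2 uM rosiglitazone.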

[14] = biological target: Thyroid hormone receptor beta (Homo sapiens) (UniProt P10828); assay: qHTS assay for small molecule agonists of thyroid hormone receptor beta signaling (AID 588545; calls by dose curve); conditions: TR-UAS-bla GripTite HEK 293, beta-lactamase ratio, agonist mode, 18 h; series mostly up to 76.7 µM
Thyroid hormone receptor beta (Homo sapiens), sequence (P10828 whole entry, looked up): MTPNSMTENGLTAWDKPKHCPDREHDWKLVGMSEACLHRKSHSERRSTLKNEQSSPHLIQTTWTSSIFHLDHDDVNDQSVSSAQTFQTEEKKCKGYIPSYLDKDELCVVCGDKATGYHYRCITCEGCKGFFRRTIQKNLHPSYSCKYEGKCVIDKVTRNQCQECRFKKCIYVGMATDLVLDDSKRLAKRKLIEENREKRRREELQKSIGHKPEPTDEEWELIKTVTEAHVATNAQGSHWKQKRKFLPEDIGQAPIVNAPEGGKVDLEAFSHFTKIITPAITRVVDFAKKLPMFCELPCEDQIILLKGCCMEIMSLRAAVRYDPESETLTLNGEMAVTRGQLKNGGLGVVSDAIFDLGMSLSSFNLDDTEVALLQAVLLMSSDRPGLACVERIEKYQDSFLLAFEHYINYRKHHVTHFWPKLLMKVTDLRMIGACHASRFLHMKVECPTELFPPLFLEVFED
In short: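 Efficacy and EC50 values derive from Hill fits of qHTS titration data, normalized to 10 nM T3 and DMSO-only wells. HEK 293 reporter cells were stimulated for 18 hrs at 37 C, with beta-lactamase activity measured by CCF4 fluorescence.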

[15] = qHTS assay for small molecule antagonists of retinoid X receptor alpha signaling (AID 588546); conditions: HEK293T RXRa-UAS-bla, beta-lactamase ratio, antagonist mode; measured here: W530 green channel, cytotoxicity proxy;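 also: cells stimulated with 9-cis-retinoic acid as agonist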
In short: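 Beta-lactamase reporter inhibition, read as CCF4 fluorescence ratio (ex 405, em 460/530 nm) after 2 h at RT. HEK293T UAS-bla cells, 2500/well, were stimulated with 9-cis-RA at 500 or 100 nM final alongside test compound for 18 h at 37 C.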

[16] = biological target: Thyroid hormone receptor beta (Homo sapiens) (UniProt P10828); assay: qHTS assay for small molecule antagonists of thyroid hormone receptor beta signaling (AID 588547; active = well fitted inhibition curve with a large enough effect in the signal ratio, with a control signal flat, not every such curve was filed as active; the % refers to the signal ratio;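 also: cells stimulated with 0.4 nM T3 agonist during compound exposure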); conditions: TR-UAS-bla HEK293, beta-lactamase ratio, antagonist mode, 18 h
In short: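 Inhibition of T3-driven (0.4nM final) beta-lactamase reporter activity was measured over 0.59 nM to 92 uM compound after 18 h at 37 C. The cells were GripTite HEK293 TR-UAS-bla in charcoal/dextran-stripped serum, with CCF4 ratio read-out and IC50 from Hill fits.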

[17] = biological target: Mitogen-activated protein kinase 10 (Mus musculus) (UniProt Q61831); assay: JNK3 AlphaScreen Assay (AID 530; active = well fitted curve in either direction with a large enough effect, not every such curve was filed as active;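 also: kinase came from lysate of stimulated human HepG2 cells; signal reports phosphorylation of biotinylated GST-cJun 1-79 at Ser73 with 10 µM ATP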); conditions: JNK3 lysate, c-Jun phosphorylation; series mostly up to 57.1 µM
In short: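 qHTS titrations with 15 min compound pre-incubation before adding ATP (10 uM final). Read-out: AlphaScreen of Ser73-phosphorylated biotin-GST-cJun using HepG2 lysate JNK3 activated by IL-1β and TNFα.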

[18] = MultiTox-Fluor Cytotoxicity Assay - LYMP1-002 - Dead Cells (AID 960); conditions: LYMP1-002 lymphoblastoid cells, dead-cell protease fluorescence; series mostly up to 46.1 µM; also: nearly all actives have a fitted effect of over 60% in size
In short: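 Cells were plated, rested 5 hr, then treated with compound dilution series for 16 hr at 37 C. After adding substrate reagent and 60 min at room temperature, dead-cell protease fluorescence gave concentration-response curves fitted by the Hill equation.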

[19] = qHTS assay for small molecule agonists of retinoid X receptor alpha signaling (AID 588544); conditions: HEK293T RXRa-UAS-bla, beta-lactamase reporter, 18 h; 530 nm emission
[20] = biological target: Tumor necrosis factor (Homo sapiens) (UniProt P01375); assay: qHTS assay to identify small molecules that stimulate Tumor Necrosis Factor-alpha (TNF-alpha) secretion (AID 651757; active = well fitted curve in the direction sought with a large enough effect in the signal ratio; the % refers to the signal ratio); conditions: Human cells, HTRF 665/615 ratio; series mostly up to 92.2 µM
Tumor necrosis factor (Homo sapiens), sequence (P01375 whole entry, looked up): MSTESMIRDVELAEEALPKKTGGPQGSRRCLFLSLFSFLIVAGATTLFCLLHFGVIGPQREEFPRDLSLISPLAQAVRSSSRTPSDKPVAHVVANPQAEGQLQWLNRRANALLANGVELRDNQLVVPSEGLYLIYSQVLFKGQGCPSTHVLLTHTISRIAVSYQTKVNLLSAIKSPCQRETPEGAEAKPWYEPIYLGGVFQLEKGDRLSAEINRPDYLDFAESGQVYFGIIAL
In short: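 Human monocytic THP-1 cells are plated, treated with compound and held at 37 C for 17 hrs. Labeled anti-TNF-alpha antibody mixture is then added; after 3 hr at room temperature, TR-FRET signal reports secreted TNF-alpha.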

Compound	Potency [1]	Potency [2]	outcome [3]	outcome [4]	Potency [5]	Potency [6]	Potency [7]	Potency [8]	Potency [9]	Potency [10]	Potency [11]	Potency [12]	outcome [13]	Potency [14]	max response [15]	activity change % (negative = inhibition) [16]	Potency [17]	Potency [18]	max response [19]	outcome [20]
Cc1cc(N=Nc2ccccc2C)ccc1N	> 92 µM (inactive)	> 92 µM (inactive)	inactive	inactive	inactive	inactive	inactive	inactive	inactive	inactive	inactive	inactive	inactive	inactive	-7.48%	-2.95% (inactive) and 5.44% (inactive)	–	–	–	–
BrCC(Br)(Br)Br	–	–	–	inactive	inactive	–	–	–	–	7.94 µM (active)	12.6 µM (active)	inactive	inactive	–	2.45%	-15.5% (inactive)	inactive	inactive	19.6%	inactive
O=[N+]([O-])c1ccc(Cl)c(Cl)c1Cl	> 92 µM (inactive)	> 92 µM (inactive)	inactive	inactive	inactive	inactive	inactive	inactive	inactive	inactive	inactive	inactive	inactive	inactive	-8.55%	–	inactive	inactive	3.54%	inactive
O=[N+]([O-])c1ccc2c3c(cccc13)CC2	> 92 µM (inactive)	> 92 µM (inactive)	inactive	–	inactive	inactive	inactive	inactive	inactive	inactive	inactive	inactive	inactive	inactive	-3.8% and -0.996%	-2.33% (inactive) and 7.31% (inactive)	inactive	inactive	20.4% and -8.69%	inactive
Clc1ccc(C(c2ccccc2Cl)C(Cl)(Cl)Cl)cc1 (stereo not given)	–	> 92 µM (inactive)	inactive	inactive	inactive	inactive	inactive	inactive	inactive	inactive	inactive	inactive	inactive	inactive	5.48%	–	–	–	–	inactive
CN(C)c1ccc(N(C)C)cc1	> 92 µM (inactive)	> 92 µM (inactive)	–	inactive	–	–	inactive	–	–	39.8 µM (active)	50.1 µM (active)	inactive	inactive	inactive	-9.82%	-0.335% (inactive)	inactive	inactive	-11.6%	–
ClC(Br)Br	> 92 µM (inactive)	> 92 µM (inactive)	inactive	inactive	inactive	inactive	inactive	inactive	inactive	inactive	inactive	inactive	inactive	inactive	-8.78%	16% (inactive)	inactive	inactive	-3.88%	inactive
CC(C)[N+](=O)[O-]	> 92 µM (inactive)	> 92 µM (inactive)	inactive	inactive	inactive	inactive	inactive	inactive	inactive	inactive	inactive	inactive	inactive	inactive	10.7%	5.36% (inactive)	inactive	inactive	5.89%	inactive
